We go through 4 molecules from PubChem BioAssay AID2284348 (EPA ToxCast).

Inconclusive results are not listed. Activity calls are given as the source filed them. How the source made its calls: active means hit-call score of the fitted dose curve at least 0.9, where 1 is the maximum; inconclusive means response in the unintended direction; inactive means score below 0.9.

The test system of the assay is Japanese medaka Peroxisome Proliferator-activated Receptor alpha (PPARa), gene 100304458. In words: ATG_jmPPARa_EcoTox2: Attagene TRANS-FACTORIAL EcoTox-2 HepG2 Assay for Japanese medaka Peroxisome Proliferator-activated Receptor alpha (PPARa). On the procedure: ATG_EcoTox2 is a cell-based, multiplexed assay created by modifying the existing Attagene TRANS-FACTORIAL system to include a panel of nuclear receptors from some or all the following species: human (Homo sapiens), african clawed frog (Xenopus laevis), rainbow trout (Oncorhynchus mykiss), japanese medaka (Oryzias latipes), and zebrafish (Danio rerio). The ECOTOX2-FACTORIAL format uses HepG2, a human liver cell line, with measurements taken at 24 hours after chemical dosing in a 24-well plate. ATG_jmPPARa_EcoTox2 is one of 29 assay components calculated in the ATG_EcoTox2 assay. It is designed to make measurements of mRNA induction, a form of inducible reporter, as detected with fluorescence intensity signals by Reverse transcription polymerase chain reaction (RT-PCR) and Capillary electrophoresis technology.The assay endpoint ATG_jmPPARa_EcoTox2 was analyzed in the positive analysis fitting direction relative to DMSO as the negative control and baseline of activity. Using a type of inducible reporter, measures of mRNA for gain-of-signal activity can be used to understand the reporter gene at the transcription factor-level as they relate to the gene PPARa. Furthermore, this assay endpoint can be referred to as a […], because this assay has produced multiple assay endpoints where this one serves a reporter gene function. To generalize the intended target to other relatable targets, this assay endpoint is annotated to the nuclear receptor intended target family, where the subfamily is non-steroidal.
Human liver HepG2 cells are transiently transfected with multiple reporter transcription units (MRTUs) in 6-well plates using FuGene 6 reagent (Roche; 3 ml FuGene/1 mg DNA). The MRTU constructs are regulated by a cis-regulating element (promoter). Each RTU expresses a GAL4-UAS that regulates the transcription of a nearby target reporter gene sequence. A major difference between the CIS and TRANS system is that in CIS activities of endogenous TFs are measured, whereas the TRANS assay evaluates changes in activities of exogenous, chimeric NR-Gal4 proteins. […] At the end of 24 hour incubation, total RNA was isolated using TriZol reagent (Invitrogen). The isolated RNA is then reverse-transcribed using oligo(dT) primer and Mo-MLV reverse transcriptase (Invitrogen) with DNAse I (Ambion) treatment for 30 min. The one-tenth of the produced cDNA was amplified by PCR using Taq DNA polymerase (Invitrogen) and two reporter sequence-specific primers. […] The fragments were purified using Qiaquick PCR columns (Qiagen), analyzed on an ABI 3130xL genetic analyzer (Applied Biosystems) with peak positions identified by using a set of X-rhodamine (ROX)-labeled MapMarker1000 molecular weight standards (BioVentures). […]
Turning to `[Cl][Sn]([c]1ccccc1)([c]1ccccc1)[c]1ccccc1`, the AC50 is 0.473 µM (active).
As to `CCCCOCN(C(=O)CCl)c1c(CC)cccc1CC`, the AC50 is 50 µM (active).
The same measure, in the same setting: with `O=C(O)C(F)(F)C(F)(F)C(F)(F)C(F)(F)C(F)(F)C(F)(F)C(F)(F)F` the figure was 75 µM (active).
As to `O=S(=O)(O)C(F)(F)C(F)(F)C(F)(F)C(F)(F)C(F)(F)C(F)(F)F`, the molecule was classed as inactive.

As a reminder, the AC50 is the midpoint of the concentration-response curve, whichever way the signal moves.
